p97 ATPase inh – human p97 ATPase inhibition. recombinant p97 ATPase, Kinase-Glo ATP luminescence, 3 h. actives 0.42% (n = 220,000). P55072. inhibition, % at 8 µM; in the data active = inhibition above about 15%
Arbovirus inh – antivirals against arbovirus infection. arbovirus infection cell-based antiviral screen. AID 1251. inhibition, % at 10 µM. actives 0.37% (n = 200,000); in the data active = inhibition above about 30%
EP2 mod – modulators of human EP2 prostaglandin E2 receptor; P43116; EP2-expressing cells, cAMP HTRF FRET, PGE2 co-stimulation; induction, % at 25 µM; actives 0.83% (n = 260,000); AID 940;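 active = compounds whose cAMP rise, as percent of the full-agonist control response, exceeds 60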;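 also: rat C6 glioma line stably carrying human EP2 under a CMV promoter; the protocol text gives 20 µM as final concentration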
Hck-Nef inh – blocks Nef-activated human Hck kinase. AID 463187. inhibition, % at 20 µM. Recombinant Hck-YEEI plus Nef, Z-Lyte FRET kinase assay. actives 0.68% (n = 220,000). P08631;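 active = Hck-Nef kinase inhibition above about 50%, limit read from the data; inactive = inhibition below that limit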
Target sequence (P08631 whole entry, looked up): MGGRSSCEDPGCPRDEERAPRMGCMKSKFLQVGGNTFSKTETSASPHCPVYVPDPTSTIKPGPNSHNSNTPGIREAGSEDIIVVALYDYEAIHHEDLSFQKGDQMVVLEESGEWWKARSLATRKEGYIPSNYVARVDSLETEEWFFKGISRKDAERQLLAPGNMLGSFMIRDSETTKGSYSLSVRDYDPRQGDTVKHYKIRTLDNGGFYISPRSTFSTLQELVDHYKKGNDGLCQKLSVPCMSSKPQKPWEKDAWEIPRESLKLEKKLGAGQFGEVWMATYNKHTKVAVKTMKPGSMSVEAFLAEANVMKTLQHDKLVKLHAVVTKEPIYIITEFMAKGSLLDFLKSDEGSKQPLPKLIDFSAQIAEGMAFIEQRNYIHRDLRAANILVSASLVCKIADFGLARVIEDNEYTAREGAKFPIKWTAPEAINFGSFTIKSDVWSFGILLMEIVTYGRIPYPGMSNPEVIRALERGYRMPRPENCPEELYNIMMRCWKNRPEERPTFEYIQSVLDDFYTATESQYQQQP
PGE2 EP2 inh – EP2 receptor (human) inhibition; P43116; inhibition, % at 25 µM; C6 glioma cells expressing human EP2, cAMP TR-FRET; cells stimulated with saturating PGE2; actives 0.52% (n = 260,000); AID 1422;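 active = percent inhibition above 40 after rounding to a whole number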;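 also: rat C6 glioma host cells with rolipram phosphodiesterase inhibitor present; the protocol text gives 20 µM as final concentration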
Hck-Nef confirm – confirmation of Hck-Nef kinase inhibitors; actives 28% (n = 1,300); Recombinant Hck-YEEI:Nef, Z-Lyte FRET kinase assay; calls only at 10 µM; AID 463188; shares compounds with Hck-Nef inh;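 active = average inhibition of at least 50%, with Z-scores no higher than 3 in both the phospho-tyrosine peptide and fluorescence counterscreens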
A number is an active result; n = inactive; x = no result shown; + = active, no number; ! = a repeat was not active. A selection: hits, their analogues and other compounds. The true share with any hit is near 2.4%.

SMILES | p97 ATPase inh | Arbovirus inh | EP2 mod | Hck-Nef inh | PGE2 EP2 inh | Hck-Nef confirm
O=C(NC(=O)c1ccc(C(F)(F)F)cc1)Nc1ccc(-c2cnco2)cc1 | n | x | n | n | n | x
CC(=O)c1cccc(Nc2nc(-c3ccc(O)cc3O)cs2)c1 | x | x | n | x | 69.5 | x
CCOC(=O)C1=C(C)OC(N)=C(C#N)C1c1cc2cccc(C)c2[nH]c1=O (stereo unspecified) | x | x | n | x | n | x
Cc1ccc(/C(O)=C2/C(=O)C(=O)N(CCOCCO)C2c2cccnc2)cc1 (stereo unspecified) | x | x | n | x | n | x
Cc1ccc(-c2nn(-c3ccccc3)cc2/C=C2\SC(=S)N(CC(=O)O)C2=O)cc1 | n | x | n | 58 | n | n
O=C(Cn1nc(-c2cccs2)n(-c2cccnc2)c1=O)N1CCCCC1 | x | x | n | x | x | x
CCOc1cc(/C=C(\C#N)C(=O)Nc2ccccc2[N+](=O)[O-])ccc1OCc1cccc2ccccc12 | n | n | n | 55.3 | n | x
O=C(CSc1ncccn1)Nc1ncc(Cc2ccc(Cl)cc2)s1 | x | x | n | x | n | x
N#Cc1c(N)nc2c3c(sc(=N)c2c1N)NC(=O)CC3c1ccccc1 (stereo unspecified) | n | n | n | n | n | x
CCCCCC1C(=O)CCC1CC(=O)OC (stereo unspecified) | x | x | n | x | n | x
C=CCSc1nc2ccccc2c(=O)n1C1CCOC(C)(C)C1 (stereo unspecified) | n | x | 75.8 | n | n | x
OCCCNc1cc(-c2ccnc(Nc3cccc(Cl)c3)n2)ccn1 | x | x | n | 85 | n | +
CCN1C(=O)/C(=C\c2ccc(-c3ccc([N+](=O)[O-])cc3OC)o2)SC1=Nc1cccc(C(=O)O)c1 | n | n | n | 69.9 | n | n
CCc1cc2cc(C)c(C)cc2nc1SCC(=O)Nc1ccc2c(c1)OCO2 | x | x | n | x | n | x
COc1cc(/C=C/c2sc3ccccc3[n+]2CCCS(=O)(=O)[O-])ccc1O | n | n | n | 65 | n | n
CCCCC1=CC2=CC(=O)C(C)(OC(=O)c3cnc4ccccc4n3)C(=O)C2=CO1 (stereo unspecified) | x | x | n | 65 | n | x
CCOc1ccccc1NC(=O)CSc1nnc(-c2ccncc2)n1C | x | x | n | x | n | x
Cc1[nH]nc2c1C(c1ccc(-c3ccc(Br)cc3)o1)C(C#N)=C(N)O2 (stereo unspecified) | x | x | n | x | n | x
CCCCC(C)(O)C/C=C/[C@H]1[C@H](O)CC(=O)[C@@H]1CCCCCCC(=O)OC (stereo partly specified) | n | n | 97 | n | n | x
CC(=O)Oc1cc2c(c(C)c1OC(C)=O)CC=C1[C@@]2(C)CC[C@@]2(C)C3C[C@](C)(C(=O)O)CC[C@]3(C)CC[C@]12C (stereo partly specified) | x | x | n | x | n | x
Fc1cccc(-c2cc3nc4c(c(N5CCNCC5)n3n2)CCCC4)c1 | x | x | n | x | n | x
O=C(COc1ccc(/C=N/NC(=O)c2cc3ccccc3o2)cc1Br)Nc1ccccc1 | n | n | n | 79.3 | n | +
COc1cc(/C=C/C(=O)OCC(=O)Nc2sc3c(c2C#N)CCC(C)C3)ccc1OCC#N (stereo unspecified) | n | n | n | 50.9 | n | n
c1ccc2c(c1)nc(N1CCCCCC1)c1ccccc12 | n | x | 63 | n | n | x
O=C1N=c2ccccc2=C1c1sc(Nc2ccc(O)cc2)nc1O | n | 36 | n | 87 | n | +
SMILES | p97 ATPase inh | Arbovirus inh | EP2 mod | Hck-Nef inh | PGE2 EP2 inh | Hck-Nef confirm
Cc1ccc2nc(C3CCCCN3C(=O)c3cc(CC(C)C)on3)[nH]c2c1 (stereo unspecified) | x | x | n | x | n | x
CCOC(=O)c1c(NC(=O)/C=C/C(=O)O)sc(C)c1-c1ccc(F)cc1 | n | n | n | 51 | n | +
NC(=O)c1cc(Br)cc2c3c([nH]c12)CCCC3 | n | n | n | 58 | n | +
COc1cccc(N(CC(=O)NC2CCCC2)C(=O)c2cc3cc4cccc(C)c4nc3s2)c1 | x | x | n | x | n | x
C=Cn1ncc(CN(CCCn2ccnc2)CC2CC=CCC2)c1C (stereo unspecified) | x | x | n | x | n | x
COc1ccc(C2=NN(C(=O)c3cccs3)C(c3ccc(OC)cc3)C2)cc1 (stereo unspecified) | n | n | n | n | n | x
CC1CCC2(CC1)NC(=O)N(CC(=O)Nc1sc3c(c1C(N)=O)CCC3)C2=O (stereo unspecified) | n | n | n | 64 | n | +
Cc1ccc(NC(=O)c2sc3cc(C)ccc3c2Cl)c(C)c1 | x | x | n | x | n | x
CCOCCCn1c(=N)c(C(=O)NCCN2CCOCC2)cc2c(=O)n3cccc(C)c3nc21 | n | n | n | 132.9 | x | x
CC(=O)N=c1c(C#N)cc2c(=O)n3ccccc3nc2n1CCCOC(C)C | n | x | n | 56 | n | x
CC(C)(C)n1nnnc1C(c1cccc(C#N)c1)N1CCCc2ccccc21 (stereo unspecified) | n | n | n | n | 103! | x
CC(=O)N(Cc1ccc2c(c1)OCO2)Cc1cc2ccc(C)cc2[nH]c1=O | x | x | n | x | n | x
Cc1c(N=C2C=CC(=O)c3ccccc32)c(=O)n(-c2ccccc2)n1C | n | n | n | 50.6 | n | n
Cc1cc(N)ccc1N1CCCC1 | 17 | n | n | n | n | x
CCOC(=O)Cn1nnnc1CN(Cc1ccc(C)cc1)Cc1cc2cc(C)ccc2[nH]c1=O | x | x | n | x | n | x
COc1ccc2[nH]c(=O)c(CN(CCCO)C(=S)Nc3ccccc3)cc2c1 | x | x | n | x | n | x
N#C/C(=C\c1ccc(-c2cccc([N+](=O)[O-])c2)o1)C(=O)Nc1nc(-c2cccs2)cs1 | n | x | n | 74.7 | n | +
CCn1c(/C=C\c2ccccc2C)nc2ccccc2c1=O | n | n | n | n | n | x
O=C(NC(=O)c1ccc(Cl)cc1)Nc1ccc(-c2cnco2)cc1 | n | x | n | 60 | n | n
CCc1nn(CC(=O)OC)c(=O)c2cc3ccsc3n12 | x | x | n | x | n | x
COc1ccc(C2=NN(C(=O)CCCC(=O)O)C(c3cn(-c4ccccc4)nc3-c3ccccc3)C2)cc1 (stereo unspecified) | n | x | n | 109 | n | +
CCC(c1nnnn1Cc1ccccc1)N(Cc1cccnc1)Cc1cc2cc(OC)ccc2[nH]c1=O (stereo unspecified) | x | x | n | x | n | x
COc1ccc(N=c2oc3cc(O)ccc3cc2C(=O)Nc2ccccn2)cc1OC | n | n | n | 84.0 | 42.8 | n
O=C(O)/C=C/c1cn(Cc2ccccc2)nc1-c1ccccc1 | n | n | n | n | n | x
COC(=O)C1N[C@@H]([C@@H](NC(=O)COc2ccccc2)C(=O)NCc2ccccc2)SC1(C)C (stereo partly specified) | x | x | x | x | n | x
SMILES | p97 ATPase inh | Arbovirus inh | EP2 mod | Hck-Nef inh | PGE2 EP2 inh | Hck-Nef confirm
Cc1cccc(-c2n[nH]c(=S)n2C)c1 | n | n | n | n | n | x
O=C(CN1CC[n+]2c(-c3ccccc3)csc21)c1ccc(Br)cc1 | n | x | n | 67 | n | +
CN=c1scc(-c2ccco2)n1/N=C/c1ccc(O)c(O)c1 | n | n | n | 51 | n | n
Cc1ccc2cc(CN(Cc3ccco3)C(=O)NC3CCCCC3)c(=O)[nH]c2c1C | n | n | 61 | n | n | x
C=CCSc1nnc(NC(=O)CSc2nc3ccccc3o2)s1 | n | 36 | n | n | x | x
Cc1c(C(=O)Nc2ccccc2)sc2ncn(Cc3cccc4ccccc34)c(=O)c12 | x | x | n | x | n | x
COc1ccc(C2(C(=O)NC(C)Cc3ccccc3)CCOCC2)cc1OC (stereo unspecified) | x | x | n | x | n | x
Clc1ccc(-c2cc(COc3ccccc3)on2)cc1 | n | n | n | n | n | x
Cc1noc(C(=O)Nc2sc3c(c2C#N)CCC3)c1Cl | n | 32 | n | n | n | x

Compound activity deposited in PubChem BioAssay by several laboratories.
